Results on 13 molecules are retold here after PubChem BioAssay (Tox21).

Unmarked numbers belong to inactive results. Results filed as inconclusive are left out. Calls of active or inactive are those of the source. Calls come from the whole dose curve; as a rule, active = well fitted curve in the direction sought with a large enough effect in the repeat runs; inconclusive = weak or mixed curves; inactive = no such curve, though single readings can be large; an effect the other way counts as inactive or inconclusive.

Assay [1] in a line: qHTS RealTime-Glo MT Cell Viability Assay in HEK293 cells - 16 hour (AID 1224872). Note: top concentration of the series differs between compounds; nearly all actives have a fitted effect of over 50% in size. A digest of the protocol: (§1)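 Assay medium contained NanoLuc luciferase plus cell-permeant prosubstrate, added with HEK293 cells at 600 cells/well. After 5 h at 37 C/5% CO2 compounds were added; plates stayed at 37 C for 40 h with serial luminescence reads.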
Assay [2] is described as follows: qHTS RealTime-Glo MT Cell Viability Assay in HepG2 cells - 8 hour (AID 1224873). Note: nearly all actives have a fitted effect of over 55% in size. Put shortly: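 HepG2 cells (600/well) mixed with RealTime-Glo MT reagent, settled 5 h at 37 C/5% CO2 before compound addition. Nonlytic NanoLuc luminescence from viable-cell prosubstrate reduction read repeatedly during 40 h treatment at 37 C.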
A short description of assay [3]: qHTS RealTime-Glo MT Cell Viability Assay in HEK293 cells - 40 hour (AID 1224874). Note: nearly all actives have a fitted effect of over 50% in size. Note: potency is the fitted concentration of half-maximal effect. The note with it: RealTime-Glo luminescence; max response: stronger effect = lower value. Put shortly: (§2)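 600 cells/well were plated with the nonlytic NanoLuc/prosubstrate reagent, pre-incubated 5 h, then given 23 nL of compound in DMSO. Incubation at 37 C for 40 h, with luminescence from viable-cell-reduced substrate read repeatedly from 0 h.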

Assay [4] in a line: A CellTox Green Cytotoxicity Assay to monitor cytotoxicity in HEK293 cells - 24 hour (AID 1224875). Note: series mostly up to about 77 µM; nearly all actives have a fitted effect of over 45% in size. Put shortly: (§3)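 HEK293 cells, 600/well, were preincubated 5 hours and then exposed to compounds at 37 C for up to 40 hours. A cell-impermeant cyanine dye staining dead-cell DNA was read by fluorescence at 0, 8, 16, 24, 32 and 40 h time points.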
Assay [5] can be described thus: A CellTox Green Cytotoxicity Assay to monitor cytotoxicity in HepG2 cells - 16 hour (AID 1224876). Note: nearly all actives have a fitted effect of over 45% in size. Put shortly: (§4)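 HepG2 cells, 600/well, preincubated 5 h with CellTox Green dye, then exposed to Tox21 compounds in DMSO at 37 C for up to 40 h. Dead-cell DNA fluorescence read at the indicated time point.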
Assay [6] can be described thus: qHTS RealTime-Glo MT Cell Viability Assay in HepG2 cells - 32 hour (AID 1224877). Note: nearly all actives have a fitted effect of over 55% in size. Put shortly:
(§5)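 qHTS, HepG2, 600 cells/well, RealTime-Glo (NanoLuc + prosubstrate) added with cells; 5 h preincubation; DMSO compound addition; 37 C; luminescence at 0/8/16/24/32/40 h.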

The nature of assay [7]: A CellTox Green Cytotoxicity Assay to monitor cytotoxicity in HepG2 cells - 24 hour (AID 1224878). Note: nearly all actives have a fitted effect of over 45% in size. Put shortly: as §4
Assay [8] is described as follows: A CellTox Green Cytotoxicity Assay to monitor cytotoxicity in HepG2 cells - 40 hour (AID 1224879). Note: nearly all actives have a fitted effect of over 40% in size. A digest of the protocol: as §4
Assay [9] is described as follows: qHTS RealTime-Glo MT Cell Viability Assay in HEK293 cells - 0 hour (AID 1224880). Note: top concentration of the series differs between compounds; nearly all actives have a fitted effect of over 45% in size. A digest of the protocol: as §2
A short description of assay [10]: A CellTox Green Cytotoxicity Assay to monitor cytotoxicity in HEK293 cells - 32 hour (AID 1224881). Note: nearly all actives have a fitted effect of over 40% in size. A digest of the protocol:
as §3

The nature of assay [11]: A CellTox Green Cytotoxicity Assay to monitor cytotoxicity in HepG2 cells - 0 hour (AID 1224882). Note: nearly all actives have a fitted effect of over 35% in size. Put shortly: as §4
The nature of assay [12]: A CellTox Green Cytotoxicity Assay to monitor cytotoxicity in HepG2 cells - 32 hour (AID 1224883). Note: nearly all actives have a fitted effect of over 50% in size. Put shortly:
as §4

Assay [13] is described as follows: A CellTox Green Cytotoxicity Assay to monitor cytotoxicity in HEK293 cells - 8 hour (AID 1224884). Note: nearly all actives have a fitted effect of over 35% in size. Put shortly:
as §3

A short description of assay [14]: qHTS RealTime-Glo MT Cell Viability Assay in HepG2 cells - 16 hour (AID 1224885). Note: nearly all actives have a fitted effect of over 50% in size. A digest of the protocol: as §5
Assay [15] in a line: qHTS RealTime-Glo MT Cell Viability Assay in HEK293 cells - 24 hour (AID 1224886). For activity change, negative = cytotoxicity: top concentration of the series differs between compounds. Note: nearly all actives have a fitted effect of over 50% in size. Note: potency is the fitted concentration of half-maximal effect. Put shortly: as §1
A short description of assay [16]: qHTS RealTime-Glo MT Cell Viability Assay in HEK293 cells - 8 hour (AID 1224887). Put shortly:
as §2

A short description of assay [17]: A CellTox Green Cytotoxicity Assay to monitor cytotoxicity in HEK293 cells - 16 hour (AID 1224888). Note: nearly all actives have a fitted effect of over 35% in size. A digest of the protocol: as §3
Assay [18] in a line: qHTS RealTime-Glo MT Cell Viability Assay in HepG2 cells - 0 hour (AID 1224889). Note: nearly all actives have a fitted effect of over 50% in size. A digest of the protocol:
as §5

The nature of assay [19]: A CellTox Green Cytotoxicity Assay to monitor cytotoxicity in HepG2 cells - 8 hour (AID 1224890). Note: nearly all actives have a fitted effect of over 45% in size. A digest of the protocol:
as §4

Assay [20] in a line: A CellTox Green Cytotoxicity Assay to monitor cytotoxicity in HEK293 cells - 40 hour (AID 1224871). Note: nearly all actives have a fitted effect of over 45% in size. A digest of the protocol:
as §3
% is set by controls: 0 for no effect and ±100 for the full control effect.

Regarding `CC/C=C\CCOC(=O)C(C)C`, the Potency result in assay [1], in assay [4], in assay [5], in assay [6], in assay [7] and in assay [8] was “inactive” in each case. The Potency entry in [10], in assay [11], in assay [12], in assay [13], in assay [15] and in [16] was “inactive” each time. Further, the Potency entry in assay [17], in assay [18] and in assay [19] was “inactive” throughout. Moreover, the result in assay [2], in assay [9] and in assay [14] was inactive. Also, the max response in [3] is -2.11%.
Regarding `CC1=CC(=O)CC(C)(C)C1=O`, the Potency entry in assay [1], in [4], in assay [5], in assay [6], in [7] and in assay [8] was “inactive” in each case. For the same molecule, the Potency entry in [10], in assay [11], in assay [12], in assay [13], in assay [15] and in [16] was “inactive” throughout. The Potency entry in assay [17], in assay [18] and in assay [19] was “inactive” throughout. Also, the call in [2], in assay [9] and in [14] was inactive. Besides, the max response in assay [3] was -4.9%.
Take `CN1CCN(C2=Nc3cc(F)ccc3Cc3ccccc32)CC1`: the Potency entry in assay [20], in assay [1], in [4], in assay [5], in assay [6] and in assay [7] was “inactive” in each case. The Potency entry in [8], in assay [10], in assay [11], in [12], in assay [13] and in assay [15] was “inactive” in each case. The Potency result in [16], in assay [17] and in [19] was “inactive” each time. Further, the result in assay [9] and in assay [14] was inactive.
As for `CCOC(=O)NCCC[Si](OCC)(OCC)OCC`, the Potency result in assay [1], in assay [4], in assay [5], in [6], in assay [7] and in assay [8] was “inactive” each time. The Potency entry in assay [11], in assay [12], in assay [13], in [15], in [16] and in assay [17] was “inactive” in each case. Further, the Potency entry in [18] and in assay [19] was “inactive” throughout. In addition, the outcome in [2], in assay [9] and in assay [14] was inactive. The max response in [3] was 4.72%.
On to `CCOc1ccc(OCC)c(Cl)c1`, for which the Potency entry in assay [1], in assay [4], in [5], in [6], in assay [7] and in assay [8] was “inactive” each time. The Potency entry in assay [10], in [12], in assay [13], in assay [15], in assay [16] and in assay [18] was “inactive” throughout. Besides, the Potency result in assay [19] was “inactive”. Moreover, the result in assay [2], in assay [9] and in assay [14] was inactive. Further, the max response in assay [3] is 5.94%.
For the molecule `CCCCNc1ccc(C(=O)OCCN(CC)CC)cc1`, the Potency entry in assay [20], in [4], in assay [5], in assay [7], in [8] and in assay [10] was “inactive” throughout. The Potency entry in assay [11], in assay [13], in [16], in [17], in [18] and in assay [19] was “inactive” each time. Moreover, the outcome in [2], in assay [9] and in [14] was inactive. Also, in assay [3], the max response is -22.9%.
For the molecule `Cc1ccc([N+](=O)[O-])c(N)c1`, the Potency entry in [1], in assay [4], in assay [5], in assay [6], in assay [7] and in [8] was “inactive” each time. The Potency result in assay [10], in assay [11], in assay [12], in assay [13], in [15] and in assay [16] was “inactive” in each case. Besides, the Potency result in assay [17], in assay [18] and in assay [19] was “inactive” each time. Further, the outcome in assay [2], in [9] and in assay [14] was inactive. In addition, the max response in assay [3] was -1.42%.
`O=C(O)c1cccc(Cl)c1Cl`: the Potency result in [1], in assay [4], in assay [5], in assay [6], in assay [7] and in [8] was “inactive” throughout. Besides, the Potency entry in [10], in assay [11], in assay [12], in assay [13], in assay [15] and in assay [16] was “inactive” each time. For the same molecule, the Potency entry in [17], in assay [18] and in [19] was “inactive” throughout. The result in assay [2], in assay [9] and in assay [14] was inactive. The max response in assay [3] is -7.63%.
As to `CCOC(=O)c1cc(=O)c2c(OCC(COc3cccc4oc(C(=O)OCC)cc(=O)c34)OC(=O)[C@@H](N)CCCCN)cccc2o1`, the Potency entry in assay [1], in [4], in [5], in assay [6], in [7] and in assay [8] was “inactive” each time. The Potency entry in assay [11], in [12], in assay [13], in [15], in [16] and in assay [17] was “inactive” each time. Besides, the Potency result in assay [18] and in [19] was “inactive” throughout. Moreover, the result in [2], in assay [9] and in assay [14] was inactive. For the same molecule, the max response in assay [3] was 3.47%.
As to `O=C(O)CN(CCN(CC(=O)O)CC(=O)O)CCN(CC(=O)O)CC(=O)O`, the cytotoxicity increase is 19.7% [at 15.8 µM] in [20], 29.9% [at 15.8 µM] in assay [5], 18.1% [at 15.8 µM] in assay [13] and 26.9% [at 15.8 µM] in assay [19]. The viability change, negative = cytotoxic in assay [2] was -0.356% [at 15.8 µM]. The activity change in [4] is 15.9% [at 15.8 µM, stronger effect = higher value]. Also, the activity change, negative = cytotoxic was 0.371% [at 15.8 µM] in [6] and -0.409% [at 15.8 µM] in assay [14]. In addition, the cytotoxicity in assay [7] is 28.9% [at 15.8 µM]. Moreover, the values for the activity change, negative = cytotoxicity in assay [9] and in [18] were 6.1% [at 15.8 µM] and -4.51% [at 15.8 µM], respectively.
On to `C1CCOC1`, for which the Potency entry in [1], in [4], in assay [5], in assay [6], in assay [7] and in [8] was “inactive” in each case. Further, the Potency entry in assay [10], in assay [11], in assay [12], in assay [13], in assay [15] and in [16] was “inactive” in each case. In addition, the Potency result in assay [17], in assay [18] and in [19] was “inactive” throughout. For the same molecule, the result in assay [2], in [9] and in assay [14] was inactive. In addition, the max response in assay [3] was 0.369%.
Turning to `CCN(CC)CCNC(=O)COc1ccc(Cl)cc1`, the Potency result in [20], in assay [1], in [8], in [10], in [11] and in assay [13] was “inactive” each time. The Potency result in [15], in assay [16], in assay [17], in assay [18] and in assay [19] was “inactive” in each case. Moreover, the max response in assay [3] is 2.3%. Also, the outcome in [9] and in assay [14] was inactive.
Take `CC[C@H]1CC[C@H](NCc2cc3c(cc2OC)[C@H]2C[C@H]2C(=O)N3C)[C@H](c2ccccc2)N1`: the Potency result in assay [20], in assay [4], in [5], in assay [6], in assay [10] and in assay [11] was “inactive” each time. For the same molecule, the Potency result in [13], in [17], in assay [18] and in [19] was “inactive” in each case. Moreover, the call in [2], in assay [9] and in assay [14] was inactive. Further, the Potency in [3] and in [15] was 21.9 µM (active) in each case.
